# Experimental data from the supplement of paper PMC10646978.
# ± gives the standard deviation.
# Experiments:
# Settings in all cases: modulator concentration 10 µM
# [1] = tested on: RAW-Dual (murine macrophage reporter line); assay: NF-kB reporter (SEAP) activity fold change vs agonist alone; higher = enhanced NF-kB activity
# Procedure, shortened: (§1)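 RAW-Dual murine macrophage reporter cells were plated at 50 000 per well in 384-well plates, pin-transferred compound to 10 μM final, and pre-incubated for 1 hour at 37 °C before a PRR agonist was added and the cells incubated overnight. NF-κB activity was read from supernatant SEAP with QUANTI-Blue at 620 nm absorbance, and IRF activity from Lucia luciferase with QUANTI-Luc by luminescence. Each signal was expressed as fold change by dividing by the mean agonist-only control on the same plate. Two replicate plates were averaged, with errors obtained by propagation.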
# [2] = tested on: RAW-Dual (murine macrophage reporter line); assay: IRF reporter (Lucia luciferase) activity fold change vs agonist alone; higher = enhanced IRF activity
# Procedure, shortened: as §1
# [3] = tested on: RAW-Dual (murine macrophage reporter line); assay: viability score (confluency relative to resting cells, overnight) (fraction); higher = more viable, active = viable (0.7 or more)
# Procedure, shortened: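 RAW-Dual macrophages in 384-well plates were treated overnight with compound at 10 μM final. IncuCyte imaging recorded confluency, and IncuCyte software built two confluency masks across every imaged well. The viability score expresses confluency relative to resting cells and was judged against a cutoff, which a compound met only if both masks exceeded 70% of resting cells.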
# [4] = agonist: CpG ODN 1826 0.5 ug/mL
Structure (SMILES),"NF-kB reporter [1, 4]",NF-kB reporter ([1]; agonist: LPS 0.1 ug/mL),NF-kB reporter ([1]; agonist: MPLA […]),IRF reporter ([2]; agonist: 3'3'-cGAMP 10 ug/mL),IRF reporter ([2]; agonist: LPS 0.1 ug/mL),IRF reporter ([2]; agonist: MPLA […]),viability score [3]
CCN1C(=O)C(=C2SC(N3CCOCC3)=NC2=O)c2ccccc21,0.991 ± 0.08,1.07 ± 0.079,0.952 ± 0.064,0.949 ± 0.042,1.22 ± 0.13,0.978 ± 0.23,1.01 (active)
CC(C)CC(C(=O)Nc1cccc(O)c1)N1C(=O)c2ccccc2C1=O (configuration not stated),0.947 ± 0.076,1.04 ± 0.099,1.16 ± 0.083,1.04 ± 0.04,1.64 ± 0.15,1.63 ± 0.14,0.913 (active)
CCOc1ccc(NC(=O)N2C3C=CCC2CC3)cc1 (configuration not stated),1.09 ± 0.42,0.941 ± 0.055,1.04 ± 0.075,0.943 ± 0.054,0.921 ± 0.13,1.1 ± 0.1,0.814 (active)
O=C(CCC(=O)Nc1ccccc1)NN=Cc1ccc(Cl)cc1,1.01 ± 0.06,0.993 ± 0.062,1 ± 0.08,0.98 ± 0.036,1.48 ± 0.2,1.22 ± 0.13,1 (active)
NCC(O)CNCCc1ccccc1 (configuration not stated),0.782 ± 0.067,1.02 ± 0.13,1.22 ± 0.069,0.575 ± 0.021,1.12 ± 0.12,1.02 ± 0.093,1 (active)
CC(N)c1ccc(Nc2ncc3cc(-c4ccncc4)ccc3n2)cc1.Cl.Cl.Cl (configuration not stated),0.419 ± 0.069,1.26 ± 0.08,2.73 ± 0.16,0.173 ± 0.014,0.28 ± 0.05,0.42 ± 0.042,0.174 (inactive)
Cc1ccn2c(-c3csc(NCc4ccccc4)n3)c(C)nc2c1,0.787 ± 0.061,1.03 ± 0.048,1.19 ± 0.15,0.442 ± 0.05,1.38 ± 0.082,1.46 ± 0.12,1.01 (active)
CC(=O)c1cccc(NC(=O)CSc2nnc3c4ccccc4n(C)c3n2)c1,0.817 ± 0.063,0.835 ± 0.069,0.994 ± 0.091,0.904 ± 0.042,1.27 ± 0.11,1.41 ± 0.21,1.01 (active)
COC(CNC(=O)COc1cccc2c1OC(C)(C)C2)c1ccc(Cl)s1 (configuration not stated),0.539 ± 0.028,1.19 ± 0.1,0.998 ± 0.043,0.873 ± 0.046,0.883 ± 0.06,1.14 ± 0.34,0.939 (active)
CCOC(=O)CN1CCOCCOCCN(CC(=O)OCC)CCOCCOCC1,0.937 ± 0.078,0.971 ± 0.061,0.957 ± 0.067,0.974 ± 0.052,1.23 ± 0.088,1.02 ± 0.1,1.01 (active)
Cl.Cl.Fc1ccc(C(c2ccc(F)cc2)N2CCN(CC=Cc3ccccc3)CC2)cc1,0.834 ± 0.063,0.999 ± 0.065,1.15 ± 0.029,0.956 ± 0.089,0.896 ± 0.051,1.1 ± 0.16,0.996 (active)
CCOP(C)(=O)C(c1ccccc1)N(C)S(C)(=O)=O (configuration not stated),1.01 ± 0.089,1.04 ± 0.058,1.03 ± 0.062,1.03 ± 0.046,1.66 ± 0.19,1.22 ± 0.17,1.01 (active)
O=C(O)c1cc(O)ccc1O,0.972 ± 0.11,1.03 ± 0.055,0.977 ± 0.023,1.03 ± 0.078,0.969 ± 0.032,0.932 ± 0.11,0.996 (active)
Cn1c(=O)[nH]c2nnc(-c3cccnc3)nc2c1=O,1.09 ± 0.2,0.961 ± 0.084,0.975 ± 0.081,0.927 ± 0.03,1.22 ± 0.12,1.31 ± 0.13,0.881 (active)
COC1(c2ccc(Cl)cc2)OC(=O)c2ccccc21 (configuration not stated),0.805 ± 0.1,0.974 ± 0.052,1.07 ± 0.093,0.9 ± 0.052,1.06 ± 0.073,1.13 ± 0.16,0.992 (active)
CC(C)(CO)NC(=O)C(c1ccccc1)c1ccccc1,1.24 ± 0.14,0.961 ± 0.086,1 ± 0.041,0.937 ± 0.035,0.991 ± 0.051,0.896 ± 0.095,0.996 (active)
